Rows were chosen to be rich in hits. Some 2.4% of all compounds tested hit in one or more screens of this group.
ADAM17 inh: inhibitors of human ADAM17 | P78536 | recombinant ADAM17, EDANS/DABCYL FRET peptide cleavage | inhibition, % at 6.95 µM | actives 0.83% (n = 370,000) | AID 720648;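 active = inhibition above the mean of compounds lying between control limits plus 3 SD, set per campaign, cut at about 8.5% in these data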;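 note: 0% = DMSO-only wells as the low control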
ADAM10 inh: ADAM10 inhibition, QFRET primary screen; AID 720582; recombinant ADAM10, EDANS/DABCYL FRET peptide cleavage, 3 h; actives 0.62% (n = 370,000); inhibition, % at 7 µM;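 active = inhibition above a per-campaign cutoff equal to the mean of compounds falling between control-based bounds plus 3 SD, cut at about 20% in these data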;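 note: 0% = DMSO wells while the 100% control is not disclosed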
Target sequence (O14672 214-748 limits assumed): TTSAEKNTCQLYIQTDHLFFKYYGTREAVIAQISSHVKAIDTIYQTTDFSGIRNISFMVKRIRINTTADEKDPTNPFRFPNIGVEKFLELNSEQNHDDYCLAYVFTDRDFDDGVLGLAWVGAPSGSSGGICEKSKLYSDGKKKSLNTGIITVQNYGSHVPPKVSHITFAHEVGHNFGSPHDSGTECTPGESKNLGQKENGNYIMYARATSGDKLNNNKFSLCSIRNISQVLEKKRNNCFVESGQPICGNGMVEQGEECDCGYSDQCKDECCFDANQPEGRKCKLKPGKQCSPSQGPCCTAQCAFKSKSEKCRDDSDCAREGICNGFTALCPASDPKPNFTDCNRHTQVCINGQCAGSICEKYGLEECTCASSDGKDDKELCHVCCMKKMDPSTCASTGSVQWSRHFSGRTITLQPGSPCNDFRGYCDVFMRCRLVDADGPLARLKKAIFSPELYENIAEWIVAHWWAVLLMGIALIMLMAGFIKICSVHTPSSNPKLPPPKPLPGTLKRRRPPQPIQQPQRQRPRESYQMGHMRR
A3G deaminase: APOBEC3G (human) deaminase inhibition. actives 0.28% (n = 330,000). AID 493012. recombinant A3G, ssDNA deamination FAM/TAMRA fluorescence. Q9HC16. inhibition, % at 20 µM;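 active = inhibition of at least 40% at 20 µM, with no more than 30% in the related APOBEC3A deaminase screen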;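 note: plate controls were DMSO wells with A3G for no effect and wells lacking A3G enzyme for full effect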
APOBEC3A inh: human APOBEC3A DNA deaminase inhibition | P31941 | recombinant A3A, FAM/TAMRA ssDNA deamination fluorescence | inhibition, % at 20 µM | actives 0.41% (n = 330,000);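 active = at least 40% inhibition at 20 µM here, with at most 30% in a related deaminase screen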;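 note: plate controls were A3A with DMSO for no effect and wells lacking A3A enzyme for full effect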
NRP1-CendR mod: alters CendR peptide binding to human NRP-1; O14786; FAM-RPARPAR peptide binding to NRP-1, fluorescence polarization; inhibition, % at 25 µM; actives 0.85% (n = 360,000);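 active = inhibition or corrected inhibition above about 18%, plus a signal ratio from 0.5 to 1.5, limit read from the data, passing the limit was not always enough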
ADAM10 ctr: inhibits human ADAM10 in ADAM17 exosite counter-screen. shares compounds with ADAM17 inh. recombinant ADAM10, EDANS/DABCYL FRET peptide cleavage, 3 h. inhibition, % at 6.95 µM. actives 47% (n = 2,900);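 active = mean inhibition over the triplicate runs exceeds the activity threshold set in the earlier primary screen, cut at about 20% in these data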;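 note: 0% = DMSO wells and 100% = marimastat wells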
ADAM17 confirm: confirmation of inhibitors of human ADAM17. inhibition, % at 6.95 µM. shares compounds with ADAM17 inh. recombinant ADAM17, EDANS/DABCYL QFRET peptide cleavage. actives 65% (n = 2,900);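 active = mean inhibition across replicates above the hit cutoff set in the primary screen, cut at about 8.5% in these data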;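 note: 0% = DMSO wells and 100% = marimastat wells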
Starred values were filed as active, the others as inactive; . = no result shown.

SMILES	ADAM17 inh	ADAM10 inh	A3G deaminase	APOBEC3A inh	NRP1-CendR mod	ADAM10 ctr	ADAM17 confirm
COc1cccc(CN(C)C(=O)c2ccc(OCC(=O)Nc3cccc(C(F)(F)F)c3)c(OC)c2)c1	8.8*	15.5	-6.4	-1.6	10.6	25.9*	15.3*
Cc1cc(N2CCN(CC(C)(C)O)C[C@H]2C)ccc1N1CCN(CC(C)(C)O)[C@H](C)C1	-3.5	-12.1	.	.	.	.	.
O=C(N[C@H](Cc1ccccc1)C(=O)N1CCCN(Cc2ccccc2F)CC1)[C@H]1O[C@@H](n2ccc(=O)[nH]c2=O)[C@H](O)[C@@H]1O	-2.8	-7.8	.	.	.	.	.
CC(C)[C@@H](C)/C=C/[C@@H](C)[C@H]1CC[C@@H]2[C@]1(C)CCC1[C@]23C=C[C@]2(C[C@@H](O)CC[C@]12C)N(c1cnccn1)O3 (some centres undefined)	5.2	1.2	.	.	.	.	.
COC(=O)C1=C(C(=O)OC)[C@@H]2N(C)c3ccc(OC)cc3[C@@]23C[C@@H](C(=O)OC)N(C(=O)c2ccc(Br)cc2)C3=N1	-2.1	1.3	-4.9	-0.9	-0.7	.	.
O=C(C1CCCN(S(=O)(=O)c2ccccc2[N+](=O)[O-])C1)N1CCN(Cc2ccccc2)CC1 (centres undefined)	0.3	0.0	.	.	.	.	.
CCN(CC)C(=O)C1=C(C)N(Cc2ccc(C(C)(C)C)cc2)C(=O)C(CC(=O)NCCCCc2ccccc2)C1 (centres undefined)	9.8*	16.3	.	.	-0.8	19.6	7.8
Nc1nc(CSC(=S)N2CCN(c3ccccc3)CC2)nc(Nc2ccccc2)n1	9.2*	16.9	-3.2	1.5	1.7	24.4*	15.6*
COc1cccc(NC(=S)N/N=C2/CCCCc3ccccc32)c1	9.2*	7.5	.	.	-4.2	7.5	4.9
O=C(NC(=S)Nc1ccc(Cc2ccncc2)cc1)c1ccccc1F	12.2*	9.5	-10.9	7.0	4.7	2.0	1.9
Cc1c(C=O)c2ccccn2c1C(=O)c1ccc(F)cc1	10.1*	12.1	-7.1	-3.6	0.8	-4.2	2.6
O=S1(=O)c2ccc(Br)cc2OC[C@@H](c2ccccc2)N1Cc1cn(CCC2OCCCO2)nn1	-8.2	-4.4	.	.	.	.	.
O=C(Cn1c(=O)[nH]c2ccccc2c1=O)Nc1cccnc1	-7.4	-0.4	2.7	5.0	10.0	.	.
C[C@@H](NC(=O)c1[nH]cnc1C(=O)Nc1ccc(Cl)cc1)c1ccccc1	-2.6	-8.3	-9.0	-2.1	16.9	.	.
O=C(c1cc(COc2c(F)cccc2F)on1)N1CCC(c2ccccc2Cl)C1 (centres undefined)	9.5*	19.0	-5.2	-2.8	3.0	12.7	10.8*
CCOc1ccc(CNC(=S)N/N=C/c2ccc(OC)c(OC)c2)cc1	8.7*	10.1	-7.6	-2.5	-15.4	14.5	14.6*
CCN(CC)C(=O)[C@H]1C[C@@H]2[C@H](C[C@@H](c3ccccc3)[C@H]1C)N(c1ccc(F)cc1)C(=O)N2CCCOc1ccccc1	6.2	3.4	.	.	.	.	.
COc1cccc(CO[C@H]2C=C[C@@H](c3ccccc3)O[C@@H]2CO)c1	-0.3	-0.3	.	.	.	.	.
O=C(Nc1ccc(NC(=O)C2CC2)nc1)c1ccccn1	-5.6	-1.1	-5.4	-2.8	-6.7	.	.
CC1(c2nnc(-c3cccc(Cl)c3)o2)CC(c2ccc(F)cc2)=NO1 (centres undefined)	11.5*	9.5	-10.3	-5.7	17.8	-2.6	2.8
Cc1ccc(S(=O)(=O)NC(C)CCc2ccccc2)cc1 (centres undefined)	9.5*	7.5	-4.7	-3.4	-2.4	2.4	5.8
COc1ccc(NC(=O)C(OC(=O)c2ccc([N+](=O)[O-])o2)c2ccccc2)cc1Cl (centres undefined)	9.8*	5.0	0.2	0.2	-20.9	24.9*	11.7*
CCOc1ccc(Oc2ccc(NS(=O)(=O)c3cc(C(=O)O)ccc3Cl)cc2)cc1	14.0*	-1.3	-2.8	-1.5	-19.1	4.6	11.0*
C[C@@H](OC(=O)N1CCCCC1)[C@H]1O[C@]2(C)CCCC[C@H]1O2	9.4*	9.2	-4.5	1.9	8.6	12.8	8.6
COc1ccc(C(=O)N2CCC[C@@H]2C(=O)N2CCC[C@@H]2C(=O)NCc2ccccc2)cc1F	-5.3	-6.8	.	.	.	.	.
SMILES	ADAM17 inh	ADAM10 inh	A3G deaminase	APOBEC3A inh	NRP1-CendR mod	ADAM10 ctr	ADAM17 confirm
COc1ccc(NS(=O)(=O)c2cc(NC(=O)c3ccccc3F)ccc2N2CCCC2)cc1	8.3	16.2	3.6	2.9	-5.0	.	.
CCOc1cc(C)nc(NCc2ccccc2)n1	0.3	0.3	2.4	3.4	-6.6	.	.
CCOC(=O)c1c(NC(=O)Cn2nc(C(F)F)cc2C(F)F)sc(C)c1C	9.1*	18.1	-1.6	-0.6	-1.8	17.6	12.3*
Cc1cc(Cl)ccc1OCc1n[nH]c(=S)n1C1CCCCC1	9.3*	8.7	-4.8	-2.3	-7.6	30.3*	11.0*
COC(=O)c1ccc(CNC(=O)COC(=O)C23CC4CC(CC(C4)C2)C3)cc1	8.7*	10.3	-9.9	-3.9	-6.5	8.6	2.7
Cc1ccccc1Cn1cnc2c(cnn2C(C)(C)C)c1=O	-3.0	2.0	-4.1	-3.2	-13.2	.	.
COC(=O)C1=C(C)N(Cc2ccc(C(F)(F)F)cc2)C(=NCc2ccc3c(c2)OCO3)NC1c1ccccc1C(F)(F)F (centres undefined)	0.4	3.6	.	.	.	.	.
CN(CCOC(=O)c1cc2ccccc2o1)C1CN(Cc2cn(Cc3ccc([N+](=O)[O-])cc3)nn2)S(=O)(=O)C1 (centres undefined)	-2.5	-1.1	.	.	.	.	.
CC(=O)c1cccc(NC(=O)c2cnn3c(C)cc(C)nc23)c1	-3.0	-6.5	.	.	.	.	.
CC(C)c1cccc(-c2csc(C(O)c3cccc(Cl)c3)n2)c1 (centres undefined)	9.7*	11.9	.	.	-4.0	19.4	12.6*
O=C(c1ccc(F)cc1)N1CCC(C(=O)N2CCN(S(=O)(=O)c3cccc(Cl)c3)CC2)CC1	9.6*	-3.6	-4.9	0.7	6.2	-6.9	2.3
COc1ccc(/C=C2\CC3(OC(=O)c4cccc(F)c4)CCCN2C3)cc1 (centres undefined)	-1.2	-0.4	.	.	.	.	.
COc1ccc2c(c1OC)C(=O)OC2C1c2c(cc3c(c2OC)OCO3)CCN1C (centres undefined)	-3.4	-12.1	7.3	2.5	-11.4	.	.
O=C(NC1CCCCN(Cc2ccc(Cl)cc2)C1=O)c1ccc(Cl)cc1Cl (centres undefined)	0.9	6.1	.	.	.	.	.
C[C@H](NC(=O)c1nc[nH]c1C(=O)NC(c1ccccc1)c1ccccc1)C(=O)OCc1ccccc1	9.3*	13.7	-12.2	-2.5	17.1	2.5	12.1*
CCCc1nc2ccccc2c(C(=O)OCC(=O)NCc2ccc3c(c2)OCO3)c1CC	5.9	8.0	-1.3	3.7	-4.2	.	.
CC(C)(C)c1cc(C(=O)CCN2CCOCC2)cc(C(C)(C)C)c1O	9.4*	13.5	-4.9	-0.2	0.7	-3.3	2.6
Cc1ccccc1NC(=S)NCc1cccn1C	-0.9	-6.5	-8.4	-9.9	13.1	.	.
O=C(NC(=S)Nc1ccc2c(c1)OCCO2)c1cccc2ccccc12	10.9*	19.4	1.4	-0.4	-1.4	17.9	11.2*
C[C@H]1[C@@H](N)CC[C@@]23CCCN2C(=O)CCC[C@@H]13	-6.0	2.0	.	.	.	.	.
COc1cccc(C2C3(C#N)C(N)=NC(OC)(OC)C23C#N)c1 (centres undefined)	-5.6	-20.6	-2.1	-2.7	8.5	.	.
CN(Cc1ccccc1)S(=O)(=O)c1cccc(C(=O)OCC2CCCCC2)c1	-2.2	-0.6	.	.	.	.	.

Screens from PubChem BioAssay.
